PubChem BioAssay (NCATS)
Inconclusive results are not listed. Activity calls are given as the source filed them. Unless noted, calls come from the whole dose curve; as a rule, active = well fitted curve in the direction sought with a large enough effect; inconclusive = small, poorly fitted or top-dose-only effect, or another doubt; inactive = no such curve, though single readings can be large; an effect the other way counts as inactive or inconclusive.

Assays:
[1] = Cell Viability - Jurkat (AID 426;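 active = dose-dependent loss of cell ATP signal giving a full or clear fitted curve, ranked by lower potency value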; note: potency is the fitted concentration of half-maximal effect); settings: qHTS
Outline: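 Jurkat (Clone E6-1) cells, 5000/well in complete medium, exposed to compounds for 40 hr at 37C; intracellular ATP measured by CellTiter-Glo luminescence after 20 min at room temperature. AC50 from Hill fits.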

[2] = Cell Viability - Hek293 (AID 427;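 active = compounds whose dose-response curve shows a full or clear partial loss of cell viability, called from curve shape rather than a numeric limit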;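 note: potency is the fitted concentration of half-maximal effect; cells exposed to compound for 40 hours at 37 °C before reading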); settings: qHTS
Outline: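 Luminescent ATP content (CellTiter-Glo, 20 min at room temperature) was measured after a 40 hr, 37 °C compound exposure of HEK293 cells. AC50 values came from Hill-equation fits of qHTS concentration-response data normalized to DMSO and 100 uM tamoxifen.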

[3] = Cell Viability - HepG2 (AID 433; calls by dose curve;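 note: potency is the fitted concentration of half-maximal effect; potency for ATP loss meaning cytotoxicity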); settings: qHTS
Outline: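 Cytotoxicity is scored as loss of intracellular ATP in HepG2 cells exposed to compounds for 40 h. Concentration-response curves, normalized to DMSO and 100 uM tamoxifen, give AC50 values.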

[4] = Cell Viability - MRC5 (AID 434; calls by dose curve;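 note: potency is the fitted concentration of half-maximal effect; potency reflects cytotoxicity seen as loss of intracellular ATP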); settings: MRC5 lung fibroblast viability, qHTS
Outline: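 MRC5 normal human lung fibroblasts (1500/well) were treated with compounds for 40 hr at 37 °C in complete medium, and viable cells were measured as intracellular ATP by CellTiter-Glo luminescence. AC50 came from Hill fits, normalized to DMSO and 100 uM tamoxifen.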

[5] = Cell Viability - SK-N-SH (AID 435; calls by dose curve;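 note: potency is the fitted concentration of half-maximal effect; compound exposure lasted 40 h at 37 °C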); settings: SK-N-SH neuroblastoma cell viability qHTS
Outline: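 Cells seeded at 1500 per well and incubated 5 hr at 37 °C. Compound added, then 40 hr at 37 °C. CellTiter-Glo added, 20 min at room temperature, luminescence read.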

[6] = molecular target: Mitogen-activated protein kinase 10 (Mus musculus) (UniProt Q61831); assay: JNK3 AlphaScreen Assay (AID 530; active = well fitted curve in either direction with a large enough effect, not every such curve was filed as active;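 note: kinase came from lysate of stimulated human HepG2 cells; signal reports phosphorylation of biotinylated GST-cJun 1-79 at Ser73 with 10 µM ATP; % is set by controls: 0 for no effect and ±100 for the full control effect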); settings: JNK3 lysate, c-Jun phosphorylation; series mostly up to 57.1 µM
Outline: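 Inhibitors reduce antibody binding to phosphorylated biotin-cJun, lowering AlphaScreen luminescence. Lysates from HepG2 cells pre-activated by IL-1beta plus TNF-alpha supplied JNK3; compounds were titrated.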

[7] = Cell Viability - N2a (AID 540); settings: N2a mouse neuroblastoma cell viability; at 92.2 µM (top of the series);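 note: plate controls were DMSO alone for no effect and tamoxifen control for full effect; nearly all actives have a fitted effect of over 45% in size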
Outline: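 Mouse neuroblastoma N2a cells, 1500/well, exposed to compounds 40 h at 37 °C in complete medium. Viability measured as cellular ATP by CellTiter-Glo luminescence; AC50 from Hill fits of concentration-response.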

[8] = Cell Viability - NIH 3T3 (AID 541); settings: NIH 3T3 cell viability, qHTS; activity change, negative = cytotoxicity: at 92.2 µM (top of the series);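 note: plate controls were DMSO alone for no effect and tamoxifen positive control for full effect; nearly all actives have a fitted effect of over 25% in size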
Outline: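 Mouse NIH 3T3 fibroblasts, 1000 cells/well, rested 5 hr at 37 °C, then exposed to compound for 40 hr at 37 °C in complete medium. Viability read as intracellular ATP by CellTiter-Glo luminescence; AC50 from Hill-equation fits of concentration-response data.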

[9] = Cell Viability - HUV-EC-C (AID 542); settings: HUV-EC-C endothelial cell viability, qHTS; series mostly up to 92.2 µM; note: % is set by controls: 0 for no effect and ±100 for the full control effect; nearly all actives have a fitted effect of over 35% in size
Outline: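 HUV-EC-C human vascular endothelial cells, 1000/well, exposed to compound for 40 hr at 37 °C in complete medium. Intracellular ATP was read by CellTiter-Glo luminescence. AC50 came from Hill-equation fits of concentration-response data.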

[10] = Cell Viability - H-4-II-E (AID 543); settings: H-4-II-E rat hepatoma viability; series mostly up to 92.2 µM; note: % is set by controls: 0 for no effect and ±100 for the full control effect; nearly all actives have a fitted effect of over 35% in size
Outline: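 Rat hepatoma H-4-II-E cells, 1500 per well, treated 40 h at 37 °C in complete medium. Cellular ATP read by CellTiter-Glo luminescence; AC50 from Hill fits of concentration-response.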

[11] = Cell Viability - Renal Proximal Tubule (AID 545); settings: renal proximal tubule cells viability; at 91.7 µM (top of the series), primary cells of rat origin unless noted; note: nearly all actives have a fitted effect of over 40% in size
Outline: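 Cytotoxicity is scored as a concentration-dependent drop in cellular ATP in primary rat renal proximal tubule cells exposed for 40 hr. AC50 derives from Hill modelling.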

[12] = Cell Viability - Mesenchymal (AID 546); settings: mesenchymal cells viability, qHTS; series mostly up to 91.7 µM;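 note: cells exposed to compound for 40 hours before reading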
Outline: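 Normal human renal glomerulus-derived kidney mesenchymal cells, 1000 per well in complete medium, were treated with compounds for 40 hr at 37 °C. Viability was read as intracellular ATP by CellTiter-Glo luminescence; AC50 values came from Hill-equation fits of qHTS concentration-response data.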

[13] = Cellular Toxicity (caspase-3) HepG2 (AID 654); settings: HepG2 caspase-3 activation, luminescence, 0% = DMSO only, 100% = tamoxifen; series mostly up to 92.2 µM;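 note: cells exposed to compound for 16 hours before reading; 0% = DMSO alone and 100% = caspase signal from 100 µM tamoxifen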
Outline: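 HepG2 cells (1500/well) were treated 16 h at 37 °C in complete medium, then caspase 3/7 activity was read by Caspase-Glo luminescence. Data were normalized to DMSO and 100 uM tamoxifen; AC50 came from Hill-equation fits of qHTS concentration-response.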

[14] = Cellular Toxicity (caspase-3) Jurkat (AID 655); settings: Jurkat caspase-3 activation, luminescence, DMSO = 0%, tamoxifen = 100%; at 92.2 µM (top of the series);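 note: cells exposed to compound for 16 h at 37 °C before reading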
Outline: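 Caspase 3/7 activation is scored as increased luminescence in Jurkat cells cultured with compound for 16 hours in complete medium. AC50 values come from Hill fits of qHTS concentration-response data normalized to DMSO and 100 uM tamoxifen controls.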

[15] = Cellular Toxicity (caspase-3) HUV-EC-C (AID 656); settings: HUV-EC-C cells, caspase-3 activation (apoptosis), vehicle = 0, 100 µM tamoxifen = 100%; series mostly up to 92.2 µM
Outline: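 Read-out: luminescence proportional to caspase 3/7 activity, measured 20 min after adding Caspase-Glo 3/7 reagent. Cells (HUV-EC-C) had received compound for 16 hr at 37°C. Increases relative to DMSO and 100 uM tamoxifen gave concentration-response AC50 values.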

[16] = Cellular Toxicity (caspase-3) SHSY5Y (AID 657); settings: SH-SY5Y caspase-3 activation, DMSO zero, 10 µM staurosporine = 100%; series mostly up to 91.7 µM
Outline: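 Cells plated and incubated 5 h at 37 °C, dosed over a concentration range, incubated 16 h, then given Caspase-Glo 3/7 reagent for 1 h at room temperature before luminescence reading. Staurosporine (10 uM) defined full stimulation.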

[17] = Cellular Toxicity (caspase-3) BJ (AID 658); settings: BJ fibroblasts, luminescence, normalized: DMSO 0%, staurosporine 100%; series mostly up to 91.7 µM
Outline: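 Luminescent aminoluciferin-substrate cleavage reports caspase 3/7 activity in normal human BJ fibroblasts after 16 hr compound exposure at 37 °C. Normalized to DMSO (basal) and 10 uM staurosporine (100%); AC50 from Hill fit of concentration-response.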

[18] = Cellular Toxicity (caspase-3) MRC-5 (AID 659); settings: MRC-5 cells, luminescence, normalized: DMSO 0%, 10 µM staurosporine 100%; series mostly up to 91.7 µM
Outline: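 Luminescence from caspase-cleaved aminoluciferin substrate (Caspase-Glo 3/7, 1 hr RT) reports caspase 3/7 activity in MRC-5 lung fibroblasts after 16 hr compound exposure. Normalized to DMSO basal and 10 uM staurosporine as 100%; AC50 from Hill fits.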

[19] = Cellular Toxicity (caspase-3) Mesangial (AID 660); settings: mesangial cells, normalized: DMSO 0%, 100 µM tamoxifen 100%; series mostly up to 91.7 µM;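 note: cells exposed to compound for 16 h before the caspase read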
Outline: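 Human renal glomerular mesangial cells, 1000/well, 5 h at 37 C before 16 h compound treatment. Caspase-Glo 3/7 luminescence after 20 min; normalized to DMSO and 100 uM tamoxifen, AC50 from Hill fit.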

[20] = Cellular Toxicity (caspase-3) SK-N-SH (AID 661); settings: SK-N-SH caspase-3 activation, qHTS, DMSO as zero, staurosporine as full; series mostly up to 91.7 µM
Outline: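 Human SK-N-SH neuroblastoma cells, 1500/well, were exposed to compounds for 16 hours at 37 °C. Caspase-Glo 3/7 luminescence was normalized to DMSO (basal) and 10 uM staurosporine (100%), and AC50 came from a Hill fit.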

[21] = Cellular Toxicity (caspase-3) H-4-II-E (AID 663); settings: H-4-II-E rat hepatoma, scaled: DMSO 0%, 100 µM tamoxifen 100%; series mostly up to 92.2 µM;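 note: cells exposed to compound for 16 hr before readout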
Outline: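 Luminescence from caspase-cleaved aminoluciferin substrate, read 20 min after reagent addition, reports caspase 3/7 activation in rat H-4-II-E cells after 16 hr compound exposure. Normalized to DMSO (basal) and 100 uM tamoxifen (100%); AC50 from Hill fits.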

[22] = Cellular Toxicity (caspase-3) Hek293 (AID 664); settings: HEK293 caspase-3 activation, DMSO = 0%, 100 µM tamoxifen = 100%; series mostly up to 92.2 µM;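 note: cells exposed to compound for 16 h at 37 °C before readout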
Outline: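 HEK293 cells in complete medium treated 16 h at 37 °C, then Caspase-Glo 3/7 luminescence read after 20 min at room temperature. Normalized to DMSO and 100 uM tamoxifen; AC50 from Hill fit of concentration-response.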

C=CC(=C)C
inactive: Potency [1] > 92 µM | Potency [2] > 92 µM | Potency [3] > 92 µM | Potency [4] > 92 µM | Potency [5] > 92 µM | outcome [6] | activity change, negative = cytotoxicity [7] 4.7% | activity change, negative = cytotoxicity [8] -9.16% | Potency [9] | Potency [10] | activity change, negative = cytotoxicity [11] 5.45% | outcome [12] | outcome [13] | caspase-3 activation [14] 0.843% | outcome [15] | outcome [16] | outcome [17] | outcome [18] | outcome [19] | outcome [20] | outcome [21] | outcome [22]
